# Test results reported in PubChem BioAssay (EPA / NIEHS).
# Several values for one entry are separate records, joined by “and”; a condition that tells them apart may be missing. Identical values can stand only once. Activity calls are given as the source filed them. Rule for the calls: active = hit-call score of the fitted dose curve at least 0.9, where 1 is the maximum; inactive = score below 0.9.
# Assay: BSK_IMphg_SRB: Viability Assessment in the BioMAP Diversity Plus: IMphg Assay (AID 2284292);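 note: measured one day after compound addition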
# Details: primary human endothelial cells with macrophages
# Summary of the method: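 Human venular endothelial cells with macrophages, 24 h after chemical dosing; total protein by 0.1% SRB staining after 10% TCA fixation, read at 560 nm. Positive-direction fitting versus DMSO baseline.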
Structure (SMILES),outcome,AC50
O=C(O)C(F)(OC(F)(F)C(F)(OC(F)(F)C(F)(OC(F)(F)C(F)(F)C(F)(F)F)C(F)(F)F)C(F)(F)F)C(F)(F)F (stereo unspecified),inactive,
FC(F)(F)C(F)(F)C(F)(F)C(F)(F)C(F)(F)C(F)(F)CCS,inactive,
C=C(C)C(=O)OCC(F)(F)C(F)(F)C(F)(F)C(F)(F)C(F)(F)C(F)(F)C(F)(F)F,inactive,
FC(F)(F)C(F)(F)C(F)(F)C(F)(F)CCI,inactive,
O=C(O)C(F)(F)C(F)(F)C(F)(F)F,inactive,
N=C(N)C(F)(F)C(F)(F)C(F)(F)C(F)(F)C(F)(F)C(F)(F)C(F)(F)F,inactive,
O=C(O)C(F)(OC(F)(F)C(F)(OC(F)(F)C(F)(F)C(F)(F)F)C(F)(F)F)C(F)(F)F (stereo unspecified),inactive,
O=C(O)C(F)(F)C(F)(F)C(F)(F)C(F)(F)C(F)(F)C(F)(F)C(F)(F)C(F)(F)C(F)(F)C(F)(F)C(F)(F)C(F)(F)C(F)(F)F,inactive,
FC(F)(F)C(F)(F)C(F)(F)N(C(F)(F)C(F)(F)C(F)(F)F)C(F)(F)C(F)(F)C(F)(F)F,inactive,
O=C(O)C=C(C(F)(F)F)C(F)(F)F,inactive,
O=C(O)C(F)(F)C(F)(F)F,inactive,
FC(F)(I)C(F)(F)C(F)(F)C(F)(F)I,inactive,
OCC(F)(F)C(F)(F)C(F)(F)F,inactive,
FC(F)(F)C(F)(F)C(F)(F)C(F)(F)C(F)(F)C(F)(F)C(F)(F)Br,inactive,
OCC(F)(F)C(F)(F)C(F)(F)C(F)F,inactive,
OCCCC(F)(F)C(F)(F)C(F)(F)C(F)(F)C(F)(F)C(F)(F)C(F)(F)F,,51.8 µM (active) and 47.2 µM (active)
